HEK293 tox: cytotoxic compounds in HEK 293 cells. HEK 293 viability, ATP luminescence (CellTiter-Glo), 48-72 h. Potency, µM (top dose mostly 115 µM), for the others: at the highest dose activity change, negative = cytotoxicity, usual class: inhibitors. 6.6% of 94,000 active. AID 1345083; note: nearly all actives have a fitted effect of over 60% in size
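Cells seeded first (HEK 293, 250 cells/well), then compound added by pintool. Incubation ran 48 or 72 hr at 37 degree Celsius. CellTiter-Glo was added and luminescence imaged after 10 min at room temperature.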
NIH3T3 tox: kills NIH 3T3 cells; NIH 3T3 viability, CellTiter-Glo ATP luminescence, 48-72 h; Potency, µM (titrated, usually from 96.7 µM), for the others: at the highest dose activity change, negative = cytotoxicity, hits mostly inhibitors; 4.3% of 94,000 active; AID 1345082; note: nearly all actives have a fitted effect of over 55% in size
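Viability of NIH 3T3 cells after 48 or 72 hr compound treatment at 37 °C was assessed by CellTiter-Glo, with luminescence imaged following a 10 min room-temperature step.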
FLuc inh: Photinus pyralis luciferase inhibition. purified P. pyralis luciferase, luminescence, biochemical. Potency, µM (series often up to 115 µM), actives largely listed as inhibitors. 2.5% of 76,000 active; note: nearly all actives have a fitted effect of over 65% in size
Target sequence (P08659 whole entry, looked up): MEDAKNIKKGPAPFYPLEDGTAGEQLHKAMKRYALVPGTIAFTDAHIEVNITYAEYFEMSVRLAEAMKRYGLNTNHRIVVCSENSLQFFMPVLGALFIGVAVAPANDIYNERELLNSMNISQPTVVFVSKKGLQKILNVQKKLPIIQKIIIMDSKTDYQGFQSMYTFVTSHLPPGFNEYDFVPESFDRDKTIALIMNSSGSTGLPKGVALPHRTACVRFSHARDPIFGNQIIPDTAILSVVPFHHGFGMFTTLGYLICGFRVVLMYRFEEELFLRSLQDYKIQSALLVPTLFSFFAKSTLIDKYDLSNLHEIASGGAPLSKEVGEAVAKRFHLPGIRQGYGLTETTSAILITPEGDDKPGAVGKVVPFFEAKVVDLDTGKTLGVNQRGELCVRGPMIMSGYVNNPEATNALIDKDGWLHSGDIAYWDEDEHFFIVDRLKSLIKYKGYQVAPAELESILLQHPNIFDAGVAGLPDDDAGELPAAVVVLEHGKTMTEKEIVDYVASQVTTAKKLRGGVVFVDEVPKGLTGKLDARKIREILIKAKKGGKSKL
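Inhibitors were tested against purified firefly luciferase in a biochemical, low-substrate format (both substrates at 10uM) and luminescence measured with a CCD imager.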
hNpr1 antagonist: blocks ANP-stimulated signaling of human Npr1 receptor. P16066. HEK293 hNpr1 GloSensor cGMP, ANP-stimulated luminescence. Potency, µM (series often up to 46.3 µM), for the others: at the highest dose activity change, negative = inhibition, actives largely listed as inhibitors. 1.6% of 76,000 active; calls by dose curve; note: nearly all actives have a fitted effect of over 60% in size
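HEK293 cells stably expressing human Npr1 and cGMP GloSensor pGS-40F, loaded 2 h with 2% GloSensor reagent, given compound 30 min at room temperature. Luminescence read before and 20 min after 0.1 nM hNppA.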
The depositor's hits bear a star; i = inactive; ? = inconclusive; nt = no result shown; [ ] = dose if it differs, or a comment. A selection: hits, their analogues and other compounds. The true share with any hit is near 11%. Unless noted, calls come from the whole dose curve; as a rule, active = well fitted curve in the direction sought with a large enough effect; inconclusive = small, poorly fitted or top-dose-only effect, or another doubt; inactive = no such curve, though single readings can be large; an effect the other way counts as inactive or inconclusive. % is set by controls: 0 for no effect and ±100 for the full control effect; potency is the fitted concentration of half-maximal effect.

SMILES	HEK293 tox	NIH3T3 tox	FLuc inh	hNpr1 antagonist
CC(C)c1nc2c(c(-c3ccc(O)cc3)n1)CN([S+](=O)([O-])c1cccc(C(F)(F)F)c1)CC2	?	18µM*	i	14%
O=C(Cc1ccc(N(Cc2ccc(F)cc2)C(=O)c2ccco2)cc1)NCc1ccc(F)cc1	25µM*	40µM*	i	-28%
O=C(NC1CCCCC1)C1Cn2cccc2C(=O)N1Cc1ccccc1 (stereo not drawn)	-1%	-14%	nt	nt
CCOC(=O)c1ccc(NC(=O)CN2C(=O)NC3(CCCCC3)C2=O)cc1	?	-26%	i	6%
Cc1oc(C(O)c2ccccc2)nc1C(=O)Nc1ccc2[nH]ccc2c1 (stereo not drawn)	100µM*	?	50µM*	-5%[70.6 µM]
COc1cccc(C(=O)N2CCC3(C2)C(=O)N(CCc2ccccc2)c2ccccc23)c1 (stereo not drawn)	45µM*	?	i	-11%
Cn1cccc1C(=O)N1CC(Oc2cccc(-c3nc(-c4ccccc4)no3)c2)C1	45µM*	?	?	-5%
CC1(C)[C@H]2CC[C@@H](CNC(=O)c3ccc4ccccc4n3)[C@@H]1C2	?	89µM*	i	0%[70.6 µM]
CCCNC(=O)N1CCC2(CC1)NCCc1c2[nH]c2ccccc12	?	-27%	i	-1%
Cc1cc(F)ccc1-c1[nH]nc2ncc(-c3cccnc3)nc12	?	-29%[138 µM]	i	-20%[70.6 µM]
COc1ccc(CC(=O)N2CCCN(c3cc(-c4ccc(Cl)cc4)[nH]n3)CC2)cc1	40µM*	?	i	?
CCN1CCN(C(=O)c2ccc3nnc(-c4cc(C(F)(F)F)cc(C(F)(F)F)c4)n3c2)CC1	-5%	-8%	nt	nt
COc1ccc(Nc2cnc3ccc(-c4ccc(F)cc4)nn23)cn1	50µM*	35µM*	i	3%[70.6 µM]
Cc1ccc(Nc2ccnc(N3CCCC(C(=O)NCC(F)(F)F)C3)n2)cc1 (stereo not drawn)	?	35µM*	nt	nt
CCOCCNC(=O)c1cc(-c2cccc(F)c2)nc2c1cnn2C	-29%[172 µM]	?	nt	nt
CC1=C[C@@H](CNC(=O)CCC(=O)O)[C@H](C(C)C)C[C@H]1CC(=O)NCc1cccnc1	-9%[172 µM]	-3%[138 µM]	i	-1%[70.6 µM]
Cc1cn2nc(-c3nc(C4CCCN(C(=O)Cc5cccc(F)c5)C4)no3)cc2c(=O)[nH]1 (stereo not drawn)	?	-14%	?	-1%
Cc1ccc(CN2CCn3c(nn(-c4ccc(C(F)(F)F)cc4)c3=O)C2)cc1	?	?	i	4%
COc1ccc(-c2cc(N3CCCN(C(=O)c4ccc(C)c(C)c4)CC3)n[nH]2)cc1	45µM*	?	i	0%
Cc1noc2c(-c3cccc(O)c3)cc(-c3ccccc3)nc12	50µM*	28µM*	i	-2%[70.6 µM]
CCOC(=O)C[C@@H]1C[C@@H](C(C)C)[C@H](CNS(=O)(=O)c2ccc(OC)cc2)C=C1C	40µM*	?	i	-16%[70.6 µM]
COc1cccc(NC(=O)[C@@H]2OCCN(C)[C@H]2c2ccccc2)c1	0%	-13%	nt	nt
O=C(NCC(F)(F)F)c1cn2cc(-c3ccccc3)sc2n1	?	89µM*	nt	nt
Cc1cc(OC2CN(Cc3ccc(F)cc3)C2)ccc1F	79µM*	?	i	14%[70.6 µM]
CN(C(=O)c1cc2ccccc2oc1=O)C1CCCN(CCCc2ccccc2)C1 (stereo not drawn)	?	40µM*	i	0%
SMILES	HEK293 tox	NIH3T3 tox	FLuc inh	hNpr1 antagonist
COc1ccc(-c2noc(-c3nc(-c4ccccc4OC)no3)n2)cc1OC	-8%	i	i	3%
O=C(NCc1cccc(F)c1)C1CCN(Cc2ccccc2-c2ccccc2F)CC1	40µM*	?	nt	nt
CC(C)c1nccn1CCCNC(=O)c1ccc(N2CCCCCC2)nc1	79µM*	?	i	-11%
O[C@@H]1C[C@@H](c2nc(-c3ccccn3)no2)N(Cc2cccs2)C1	?	-13%[174 µM]	35µM*	-16%[70.6 µM]
Clc1ccccc1C1Cn2cnc(-c3nc(-c4ccccc4)no3)c2CO1 (stereo not drawn)	7%	0%	i	-21%
O=C(Nc1ccccc1)N1CCn2c(nnc2C2CC2)C1	1%[172 µM]	-17%[138 µM]	nt	nt
O=C1CC2(CCN(Cc3ccc(F)cc3)CC2)Oc2ccccc21	50µM*	?	i	-1%[70.6 µM]
NCc1ccc(-c2ccccn2)cc1	i	3%[174 µM]	nt	nt
CC1(c2ccccc2)N(Cc2ccc(O)cc2)C(=O)OC12CCN(C(=O)c1ccccc1)CC2 (stereo not drawn)	?	?	i	1%
Cc1ccc(-c2cccc(CN3CCCC3C(=O)N3CCN(c4ncccn4)CC3)c2)cc1Cl (stereo not drawn)	14µM*	?	nt	nt
CCCN1CCc2nc(C(=O)Nc3nc(C)cs3)oc2CC1	?	-23%[138 µM]	20µM*	-2%[70.6 µM]
O=C(C1CC1)N1CCC(Cc2nc(-c3ccc(F)cc3)no2)CC1	?	?	i	?
Cc1ccccc1CN1CCC2(CC1)OC(=O)N(Cc1ccc(O)cc1)C2(C)c1ccccc1 (stereo not drawn)	35µM*	32µM*	i	-25%
Cc1cc(C)c(CNC(=O)c2nc(-c3ccc(F)cc3)cc3c2ccn3C(C)C)c(=O)[nH]1	50µM*	45µM*	i	3%[70.6 µM]
CC1CN(C(=O)C2CCN(c3nc(-c4ccccc4)nc4c3CCC4)CC2)CCN1 (stereo not drawn)	?	?	i	-8%
CCCN1C(CC(C)C)=NS(=O)(=O)c2cc(NC(=O)c3cccs3)ccc21	?	4%	i	0%
FC(F)(F)c1cccc(C2=NOC3(CCN(Cc4ccccc4)C3)C2)c1 (stereo not drawn)	45µM*	?	nt	nt
O=[S+]1([O-])NCC2(CCCN(Cc3ccc(OC(F)(F)F)cc3)C2)Nc2ccccc21 (stereo not drawn)	?	45µM*	i	-25%
O=C1CCCCC(C(=O)N2CCc3ccccc3C2)N1 (stereo not drawn)	?	i	i	5%
Cc1ccccc1C(=O)N1CCC2(CC1)CC(c1cccc(C(F)(F)F)c1)=NO2	32µM*	?	nt	nt
CC(=O)Nc1ccc(CN2CCN3C(=O)N(Cc4ccc(C)cc4)C[C@H]3C2)cc1	79µM*	-6%[174 µM]	i	-26%[70.6 µM]
